# Source: PubChem BioAssay (several laboratories)
# 697 NFkB inh = inhibitors of PMA/ionomycin-induced NF-kB reporter, 697 cells, primary screen, B-cell NF-kB inhibitor project, cell-based, luminescence, uHTS; hit rate 0.33% among 330,000; AID 435022, 2010; 697 B-cell NF-kB luciferase reporter, 16 h; inhibition, % at 4 µM; in the data active = inhibition above about 35%
# NTR1 agonist = agonists of human NTR1, primary screen, imaging, U2OS cells, beta-arrestin-GFP, high content; Neurotensin receptor type 1 (Homo sapiens), P30989; NTR1-U2OS beta-arrestin-GFP spot imaging, agonist mode; activation, % at 20 µM; hit rate 0.17% among 330,000;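 active = activation at or above 40% of the spot to cytoplasm intensity ratio, with at least 20 cells analyzed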;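 note: 0% = DMSO without peptide and 100% = 100 nM NTR1 peptide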
# Mdm2 MdmX PPI = inhibitors of human Mdm2-MdmX association, primary screen, cell-based, luminescence, split luciferase, SaOS-2, uHTS. SaOS-2 split-luciferase Mdm2/MdmX complementation. inhibition, % at 8 µM. hit rate 3% among 330,000. AID 485346, 2010;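 active = inhibition of at least 50% at 8 µM in the primary screen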
# Target sequence (O15151 whole entry, looked up): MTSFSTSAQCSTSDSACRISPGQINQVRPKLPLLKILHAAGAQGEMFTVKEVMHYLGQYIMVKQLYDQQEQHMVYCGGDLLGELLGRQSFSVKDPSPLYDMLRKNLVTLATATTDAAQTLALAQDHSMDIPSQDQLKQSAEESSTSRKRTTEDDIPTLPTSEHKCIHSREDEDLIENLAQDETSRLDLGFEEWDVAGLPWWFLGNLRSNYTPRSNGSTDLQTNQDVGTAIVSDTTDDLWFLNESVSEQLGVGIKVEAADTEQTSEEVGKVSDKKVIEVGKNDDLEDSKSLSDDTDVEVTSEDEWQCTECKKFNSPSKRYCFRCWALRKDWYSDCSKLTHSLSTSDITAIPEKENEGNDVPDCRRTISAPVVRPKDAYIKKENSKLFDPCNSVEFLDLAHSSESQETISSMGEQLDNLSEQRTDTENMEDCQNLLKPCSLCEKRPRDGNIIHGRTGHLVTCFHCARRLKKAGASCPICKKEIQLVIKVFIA
# Target sequence (Q00987 whole entry, looked up): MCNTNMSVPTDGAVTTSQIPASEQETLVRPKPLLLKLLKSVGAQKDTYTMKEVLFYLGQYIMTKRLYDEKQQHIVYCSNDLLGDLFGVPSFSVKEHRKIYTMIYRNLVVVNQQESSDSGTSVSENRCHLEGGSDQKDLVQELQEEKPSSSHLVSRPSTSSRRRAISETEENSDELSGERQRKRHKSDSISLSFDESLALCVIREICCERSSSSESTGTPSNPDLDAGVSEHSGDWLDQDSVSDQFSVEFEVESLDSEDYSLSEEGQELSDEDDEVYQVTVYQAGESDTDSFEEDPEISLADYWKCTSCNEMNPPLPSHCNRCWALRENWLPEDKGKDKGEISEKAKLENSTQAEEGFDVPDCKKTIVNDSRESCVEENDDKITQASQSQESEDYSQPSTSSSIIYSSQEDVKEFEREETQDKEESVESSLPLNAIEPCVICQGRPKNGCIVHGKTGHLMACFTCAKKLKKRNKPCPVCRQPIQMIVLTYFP
# Bfl-1 A1 inh = caspase 3/7 activation in MEF A1-2A-BIM cells, primary screen, A1 inhibitor project, cell-based, luminescence, HTS; Caspase-Glo 3/7 luminescence, 3 h; percent of clofoctol response, vehicle zero; caspase activation, % (concentration not given with the values); hit rate 0.066% among 330,000;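 active = over half of replicate activation scores above 10%, or exactly half above 10 with the replicate mean above 10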
# Beta cell apopt = inhibitors of cytokine-induced beta cell apoptosis, primary screen, luminescence; hit rate 0.8% among 300,000; protection from apoptosis, % (concentration not given with the values); INS-1E cytokine-induced death, ATP luminescence, 48 h; percent of positive-control rescue, neutral wells zero; AID 435005, 2010;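 active = Every replicate reaches about 75%, or at least half do and their mean reaches it too, limit read from the data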;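 note: 0% = cytokine-treated negative control wells and 100% = positive control rescue; higher means more ATP so stronger rescue from cytokine killing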
# Jurkat NFkB inh = inhibitors of induced NF-kB luciferase reporter, primary screen, TCR NF-kB activation inhibitor project, cell-based, luminescence, uHTS; Jurkat, PMA/ionomycin-induced NF-kB luciferase reporter; inhibition, % at 4 µM; hit rate 0.53% among 330,000; AID 435003, 2010; in the data active = inhibition above about 50%
# Mdm2 MdmX conf = Mdm2-MdmX complex disruptors, retested hits, confirmation, luminescence, single concentration | Mdm2-MdmX binding, luminescent assay | shares compounds with Mdm2 MdmX PPI | AID 489028, 2010 | hit rate 55% among 10,000 | inhibition, % at 8 µM; in the data active = inhibition above about 40%
# FLuc counter = full-length luciferase signal inhibition, confirmation, counter-screen for Mdm2/MdmX interaction inhibitor project, cell-based, single concentration, SaOS-2. shares compounds with Mdm2 MdmX PPI. SaOS-2 full-length luciferase counterscreen, luminescence. inhibition, % at 8 µM. hit rate 77% among 6,200. AID 504607, 2011;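 active = mean inhibition at 8 µM reaching about 37%, which flags the compound as non-specific, limit read from the data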;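 note: p53-null SaOS-2 cells with luciferase driven by a doxycycline-inducible promoter; compound on cells about two nights before reading with doxycycline added after day one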
# NTR1 ag conf = NTR1 agonists, single-dose retest, confirmation, imaging, U2OS cells, beta-arrestin-GFP, single concentration. shares compounds with NTR1 agonist. NTR1-U2OS beta-arrestin-GFP translocation imaging. activation, % at 20 µM. hit rate 38% among 480. AID 504550, 2011;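 active = mean activation at 20 µM of at least 40%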;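 note: 0% = DMSO without peptide and 100% = 100 nM NTR1 peptide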
# * = called active by the depositor; x = not tested or not shown. Sampled rows, rich in hits. Any-hit rate of the full collection: about 3.8%.
SMILES,697 NFkB inh,NTR1 agonist,Mdm2 MdmX PPI,Bfl-1 A1 inh,Beta cell apopt,Jurkat NFkB inh,Mdm2 MdmX conf,NTR1 ag conf,others
CC1CCC(C(C)C)C(OC(=O)Cn2c(COc3ccccc3)[n+](C)c3ccccc32)C1 (stereo not given),-25,59*,98*,1,106*,24,96*,68*,FLuc counter=54*
Cc1ccc2c(c1)C1CN(C)CCC1N2C(=O)c1cccnc1Cl (stereo not given),6,-2,12,0,-1,6,x,x,
COC(=O)c1ccc(NC(=O)CSc2nc3ccc(N4C(=O)C5C6C=CC(C6)C5C4=O)cc3s2)cc1 (stereo not given),-21,63*,69*,0,5,3,23,56*,
Cn1cnc(CCN)c1,-2,-1,-10,-1,x,-4,x,x,
O=C1NC(=O)N(Cc2ccccc2Cl)C(=O)/C1=C/c1cccs1,14,22,37,0,34,-1,x,x,
COc1cccc(CNC(=O)CCC(=O)N2C[C@H]3C[C@H](C2)c2cccc(=O)n2C3)c1OC,13,-3,16,2,x,5,x,x,
CN1C(=O)NC(=O)/C(=C\C=C\c2ccccc2[N+](=O)[O-])C1=O,5,24,32,0,-12,4,x,x,
O=C1NC(=O)C(=Cc2cn(CCOc3ccc4c(c3)OCO4)c3ccccc23)C(=O)N1,-61,54*,59*,-1,3,-1,24,63*,
CCN(CC)c1ccc(C=C2C(=O)NC(=S)NC2=O)cc1,19,71*,23,0,-8,7,x,95*,
Nc1ccc(Cl)cc1C(=O)c1ccccc1,-14,100*,3,1,-5,-13,x,-5,
O=C1NC(=O)C(=Cc2ccc(Sc3ccccc3)o2)C(=O)N1,13,49*,4,0,-9,2,x,90*,
COC1=C[C@@H]2C3=C([C@@H]2C1=O)[C@@H](NC(C)=O)CCc1cc(OC)c(OC)c(OC)c13,16,4,-10,1,-7,9,x,x,
O=c1[nH]c2ccccc2n1C1CCN(CCCC(c2ccc(F)cc2)c2ccc(F)cc2)CC1,-18,43*,66*,1,-3,20,10,14,
CCN(CC)S(=O)(=O)c1cc(NC(=O)C(C)N2CC=C(c3ccccc3)CC2)ccc1C (stereo not given),-50,0,9,1,3,-5,x,x,
O=C1NC(=O)N(Cc2ccc(F)cc2)C(=O)/C1=C/c1cccs1,11,53*,32,1,7,4,x,45*,
COc1ccc(Oc2cc(NC(=O)c3nn(C)cc3[N+](=O)[O-])cc([N+](=O)[O-])c2)cc1,32,61*,76*,13*,2,9,96*,67*,FLuc counter=46*
Cc1cccc(N2C(=O)NC(=O)/C(=C\c3cccn3-c3ccc(Cl)cc3)C2=O)c1,25,48*,73*,-1,12,22,40,82*,FLuc counter=69*
Cc1ccc(C(=O)N[C@@H](C)CN2C3=NC[C@H](Cc4ccccc4)N3C[C@H]2Cc2ccc(O)cc2)cc1Br,23,52*,98*,0,1,16,58*,38,FLuc counter=57*
COC(=O)C(O)(c1ccc(N=Cc2ccccc2O)c(C)c1)C(F)(F)F (stereo not given),-5,1,4,0,2,-12,x,x,
c1ccc(-c2[nH]c[n+](CC3CO3)c2-c2ccccc2)cc1 (stereo not given),5,1,9,1,-18,12,x,x,
O=C(COc1ccccc1)N1CCN(C2CC3CCC2C3)CC1 (stereo not given),-19,2,-5,-1,-2,-19,x,x,
CC(=O)O[C@H]1C(=O)[C@@]2(C)C([C@H](OC(=O)c3ccccc3)[C@]3(O)C[C@H](O)C(C)=C1C3(C)C)[C@]1(OC(C)=O)CO[C@@H]1C[C@H]2O (stereo not given in full),11,0,30,0,x,23,x,x,
CN1CC(C(=O)c2cccc(C(F)(F)F)c2)C(c2ccc(Cl)cc2)C1 (stereo not given),0,1,-8,-1,-5,-23,x,x,
Cc1cc(C)cc(N2C(=O)NC(=O)/C(=C/c3cccn3-c3ccc(Cl)cc3)C2=O)c1,18,44*,66*,0,-7,20,17,61*,
